Test results taken from PubChem BioAssay AID1159580 (chemical genetic matrix, 2015).
Values joined by “and” are separate entries in the source; they are usually repeats but may differ in a detail not shown here. Equal values may be shown once. Screen size: about 5,500 compounds; about 2,000 (36%) were called active. About 18% were inconclusive and are not listed. No stated cut-off is given here; in the data, active means normalized growth mostly below about 0.91 (no sharp cut-off); inconclusive means no clear call, values can overlap the other calls; inactive means mostly above about 0.92. The list shows a part of the results.

Assay: chemical genetic growth profiling, strain panel (AID 1159580);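 further: tested at 20 µM; growth read once vehicle control cultures reached saturation at 30 °C; 1 = growth at the plate median or of vehicle wells; lower values mean less growth of the strain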
Conditions: S. cerevisiae deletion strains, growth OD

Measured: normalized growth

CC(=O)N[C@@H](CC(C)C)C(=O)O
inactive: locus YAL013W, strain DEP1, hits give low values 0.983 | locus YAL021C, strain ccr4, hits give low values 1 | locus YAL026C, strain drs2, hits give low values 0.989 | locus YAL030W, strain snc1, hits give low values 1 | locus YBL061C, strain skt5, hits give low values 0.986 | locus YBR009C, strain hhf1, hits give low values 0.99 | locus YBR021W, strain FUR4, hits give low values 1 | locus YBR023C, strain chs3, hits give low values 1 | locus YBR171W, strain sec66, hits give low values 0.981 | locus YBR229C, strain ROT2, hits give low values 0.996 | locus YBR231C, strain swc5, hits give low values 0.972 | locus YBR279W, strain paf1, hits give low values 1 | locus YCL011C, strain gbp2, hits give low values 1.01 | locus YCL016C, strain dcc1, hits give low values 0.995 | locus YCL029C, strain bik1, hits give low values 0.97 | locus YCL069W, strain vba3, hits give low values 0.996 | locus YCR088W, strain abp1, hits give low values 1 | locus YDL005C, strain med2, hits give low values 0.991 | locus YDL035C, strain GPR1, hits give low values 0.985 | locus YDL040C, strain nat1, hits give low values 0.988 | locus YDL074C, strain BRE1, hits give low values 1.02 | locus YDL101C, strain DUN1, hits give low values 0.994 | locus YDL134C, strain PPH21, hits give low values 0.987 | locus YDL185W, strain tfp1, hits give low values 0.944 | locus YDL192W, strain arf1, hits give low values 0.986 | locus YDR001C, strain nth1, hits give low values 1 | locus YDR069C, strain doa4, hits give low values 0.971 | locus YDR101C, strain arx1, hits give low values 0.989 | locus YDR137W, strain rgp1, hits give low values 1 | locus YDR150W, strain NUM1, hits give low values 0.983 | locus YDR159W, strain sac3, hits give low values 0.961 | locus YDR162C, strain NBP2, hits give low values 0.981 | locus YDR195W, strain ref2 0.948 | locus YDR297W, strain sur2, hits give low values 0.991 | locus YDR318W, strain mcm21, hits give low values 0.97 | locus YDR334W, strain swr1, hits give low values 0.989 | locus YDR335W, strain msn5, hits give low values 0.987 | locus YDR388W, hits give low values 0.989 | locus YDR392W, strain spt3, hits give low values 1.02 | locus YDR502C, strain sam2, hits give low values 0.972 | locus YEL003W, strain gim4, hits give low values 0.989 | locus YEL037C, strain rad23, hits give low values 0.994 | locus YEL061C, strain CIN8 (second series), hits give low values 0.986 | locus YEL061C, strain CIN8, hits give low values 0.993 | locus YER015W, strain faa2, hits give low values 0.993 | locus YER016W, strain bim1, hits give low values 1.01 | locus YER110C, hits give low values 0.97 | locus YER111C, strain swi4, hits give low values 0.988 | locus YER155C, strain BEM2 (second series), hits give low values 0.98 | locus YER155C, strain BEM2, hits give low values 0.992 | locus YER167W, strain BCK2, hits give low values 0.98 | locus YFR010W, strain ubp6, hits give low values 0.98 | locus YGL078C, strain dbp3, hits give low values 0.975 | locus YGL086W, strain mad1, hits give low values 0.996 | locus YGL167C, strain pmr1, hits give low values 0.972 | locus YGL173C, strain kem1, hits give low values 0.97 | locus YGL227W, strain vid30, hits give low values 0.98 | locus YGL240W, strain doc1, hits give low values 0.972 | locus YGL248W, strain PDE1, hits give low values 1.01 | locus YGL253W, strain hxk2, hits give low values 0.986 | locus YGR135W, strain pre9, hits give low values 0.945 | locus YGR252W, strain gcn5, hits give low values 1 | locus YHR013C, strain ard1, hits give low values 1.01 | locus YHR027C, strain rpn1, hits give low values 1 | locus YHR030C, strain SLT2, hits give low values 0.975 and 1.04 | locus YHR079C, strain IRE1 (second series), hits give low values 0.985 | locus YHR079C, strain IRE1, hits give low values 1.02 | locus YHR094C, strain hxt1, hits give low values 0.984 | locus YHR129C, strain ARP1, hits give low values 0.992 | locus YHR142W, strain chs7, hits give low values 0.992 | locus YHR200W, strain rpn10, hits give low values 0.978 | locus YIL066C, strain RNR3, hits give low values 1.01 | locus YIL073C, strain SPO22, hits give low values 0.849 | locus YIL125W, strain kgd1, hits give low values 0.992 | locus YIR030C, strain dcg1, hits give low values 0.969 | locus YJL092W, strain hpr5, hits give low values 0.989 | locus YJL095W, strain BCK1 (second series), hits give low values 0.98 | locus YJL095W, strain BCK1, hits give low values 1.04 and 1.03 | locus YJL115W, strain asf1, hits give low values 1 | locus YJL129C, strain trk1, hits give low values 0.959 | locus YJL134W, strain LCB3, hits give low values 0.984 | locus YJL154C, strain vps35, hits give low values 0.994 | locus YJL164C, strain tpk1, hits give low values 1.01 | locus YJL166W, strain qcr8, hits give low values 0.972 | locus YJL168C, strain set2, hits give low values 0.997 | locus YJL187C, strain SWE1 (second series), hits give low values 1.02 | locus YJR043C, strain POL32, hits give low values 1.02
